Screening data: PubChem BioAssay, several laboratories
A selection: hits, their analogues and other compounds. The true share with any hit is near 27%.
Cav32 inh: blocks human Cav3.2 T-type calcium channel | O95180 | Cav3.2-expressing cells, Fluo-4 calcium fluorescence FDSS; active compounds read low | B-score at 10 µM | hit rate 4% among 100,000 | AID 449739;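 active means single-dose well whose peak fluorescence ratio is a statistical outlier from its plate by either plate-standardised score or position-corrected B-score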
CYP2C19 inh: human CYP2C19 inhibition. P33261. CYP2C19 Supersomes, luciferin-H EGE luminescence, 30 min. inhibition, % at 5 µM. hit rate 21% among 96,000;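 active means CYP2C19 inhibition above a set limit at 5 µM in the primary screen, cut at about 50% in these data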
CYP2C9 inh: inhibitors of human CYP2C9; P11712; CYP2C9 Supersomes, luciferin-H conversion, luminescence; inhibition, % at 5 µM; hit rate 20% among 96,000;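 active means blocking of liver enzyme CYP2C9 beyond about 50% at 5 µM, limit read from the data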
CYP2C9 activ: activators of human CYP2C9 | AID 1024 | hit rate 1.4% among 96,000 | P11712 | activation factor at 5 µM | recombinant CYP2C9, luciferin-H conversion, luminescence; active compounds read high; factor 1 = untreated enzyme, 0 = blocked;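 active means activation factor of 2 or more for CYP2C9 at a 5 µM dose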
CYP2C19 act: activators of human cytochrome P450 2C19. P33261. recombinant CYP2C19, luciferin-H EGE luminescence; active compounds read high; 0 = fully inhibited enzyme, 1 = untreated enzyme. activation factor at 5 µM. 96,000 tested, under 10 active. AID 1025;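 active means activation factor of at least 2 at 5 µM in the primary screen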
Each line names hits and unclear results; the compound was inactive in the other large screens.

Cc1ccc(C(C)NC(=O)/C(C#N)=C\c2c(C)[nH]c3ccccc23)cc1 (stereo not given)	CYP2C9 activ 2.1
CCN(CC)C(=O)c1[nH]cnc1C(=O)N[C@@H](C)C(=O)OC(C)(C)C	none (no result: CYP2C19 inh, CYP2C9 inh, CYP2C9 activ, CYP2C19 act)
O=C(NCc1cccnc1)c1ccc(S(=O)(=O)N2CCOCC2)cc1	none
COc1ccc(CCn2c(-c3ccco3)nc3nc4ccccc4nc32)cc1	CYP2C19 inh 83, CYP2C9 inh 82
CCOc1cccc(OCCCCn2ccnc2)c1	CYP2C19 inh 99, CYP2C9 inh 89
CC1CCCCN1C(=O)c1cc2nc(-c3ccccc3)cc(-c3ccccc3)n2n1 (stereo not given)	none (no result: CYP2C19 inh, CYP2C9 inh, CYP2C9 activ, CYP2C19 act)
COc1ccc(Oc2nc(-c3ccccc3)ncc2S(=O)(=O)c2ccccc2)cc1	none
Cc1ccc(SCC(=O)N2CC(C)OC(C)C2)cc1 (stereo not given)	CYP2C19 inh 69
Cc1ccc2c(CN3CCC(C)CC3)cc(=O)oc2c1	CYP2C19 inh 100, CYP2C9 inh 67
COc1c(Cl)cc(Cl)cc1C(=O)n1nc(C)cc1C	none (no result: CYP2C19 inh, CYP2C9 inh, CYP2C9 activ, CYP2C19 act)
COc1ccc(OC)c(NC(=O)C(Sc2ccccc2)c2ccccc2)c1 (stereo not given)	CYP2C19 inh 56
Cc1nn(-c2ccccc2)c(C)c1/C=N/NC(=O)c1cc(-c2ccc(Cl)s2)[nH]n1	none
CCOC(=O)N1CCN(C(=O)C(C)(C)Oc2ccc(Cl)cc2)CC1	CYP2C19 inh 74, CYP2C9 inh 84
O=C(NCCSCc1ccc(Cl)cc1Cl)c1ccc(CN2CCOCC2)cc1	Cav32 inh -4.3, CYP2C9 inh 81
CCN(C(=O)c1cc(Cl)ccc1OC)c1ccccc1C	none (no result: CYP2C19 inh, CYP2C9 inh, CYP2C9 activ, CYP2C19 act)
CN1CCN(NC(=O)c2cc([N+](=O)[O-])cc([N+](=O)[O-])c2)CC1	none
COc1ccc(NC(=S)NNC(=O)OC(C)(C)C)cc1OC	none
OC(Cn1cncn1)c1ccc(Cl)cc1 (stereo not given)	CYP2C19 inh 95, CYP2C9 inh 58
Cc1ccc2[nH]c(=O)c(CN(CCc3ccccc3)Cc3nnnn3CC3CCCO3)cc2c1 (stereo not given)	Cav32 inh -3.6 (no result: CYP2C19 inh, CYP2C9 inh, CYP2C9 activ, CYP2C19 act)
Cc1ccc(NS(=O)(=O)c2ccc(CCC(=O)O)cc2)cc1	none
COc1ccc(N(CC(=O)Nc2ccc(C)cn2)S(=O)(=O)c2c(C)nn(C)c2C)cc1	CYP2C19 inh 86, CYP2C9 inh 84
O=C1c2[nH]nc(-c3ccccc3O)c2C(c2ccc(F)cc2)N1Cc1ccco1 (stereo not given)	Cav32 inh -4.5, CYP2C19 inh 84, CYP2C9 inh 97
CCOC(=O)CC(=O)CSc1nnc2sc3ccccc3n12	CYP2C9 activ 2.3
Cc1ccc(OCC(=O)Nn2cnnc2)c(Br)c1	none (no result: CYP2C19 inh, CYP2C9 inh, CYP2C9 activ, CYP2C19 act)
CC(C)c1ccc(/C=c2\sc3nc(-c4ccncc4)nn3c2=O)cc1	CYP2C9 inh 58
COc1ccc(C(C)=O)cc1COC(=O)c1ccc(S(=O)(=O)N2CCOCC2)cc1	CYP2C19 inh 51.4, CYP2C9 inh 93.9
Nc1c(C(=O)Nc2nccs2)sc2nc(-c3cccs3)cc(C(F)(F)F)c12	none (no result: Cav32 inh)
COC(CNC(=O)c1cccc2c1C(=O)N(Cc1cccnc1)C2)OC	CYP2C19 inh 50
O=C(CSc1ncn[nH]1)NC12CC3CC(CC(C3)C1)C2	none
CCc1cc2c(SCC(=O)O)ncnc2s1	none
Cc1cccc(CN2CCN(c3ccccn3)CC2)c1	none (no result: CYP2C19 inh, CYP2C9 inh, CYP2C9 activ, CYP2C19 act)
O=C(CSc1nnc(-c2ccccc2Cl)n1Cc1ccco1)Nc1ccc2c(c1)OCCO2	CYP2C19 inh 90, CYP2C9 inh 93
COc1ccc(CNC(=O)c2cc(-c3ccccc3O)n[nH]2)cc1	none
O=C(CCCCn1c(=O)c2ccccc2n(CC(=O)NC2CCCC2)c1=O)NC1CCCC1	CYP2C9 inh 62 (no result: Cav32 inh)
COc1ccc(C2=NOC(C(=O)NCc3ccc(F)cc3)C2)cc1OC (stereo not given)	none (no result: Cav32 inh)
COc1ccc(C(=O)/C=C/c2cn(CN3CCN(C)CC3)c3ccccc23)cc1	CYP2C19 inh 67, CYP2C9 inh 68 (no result: Cav32 inh)
C=CCn1c(SCC(=O)NCCc2ccccc2)nnc1C(C)NC(=O)c1cccs1 (stereo not given)	none (no result: CYP2C19 inh, CYP2C9 inh, CYP2C9 activ, CYP2C19 act)
CCn1c(COc2ccccc2C)nnc1SCC(=O)Nc1cc(C)on1	none
CCOC(=O)c1nnn(-c2nonc2N)c1-c1cccs1	CYP2C19 inh 67.6
CCOC(=O)Nc1ccc2c(c1)N(C(=O)CCN(C)C)c1ccccc1S2	none
O=C(c1cccs1)c1cn(CC(=O)N2CCc3ccccc3C2)c2ccccc12	CYP2C19 inh 83.5, CYP2C9 inh 91.3
